The values that follow come from PubChem BioAssay.

Molecules are shown by their SMILES. The source made the active and inactive calls.

Test [1] can be described thus: small molecules captured by biotinylated probe aFSTL3 – biochemical, small-molecule microarray, fluorescence 635/667, stem cell growth factor project, primary screen (AID 1064).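 Note: measures binding of the biotinylated anti-FSTL3 antibody to printed compounds.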 The following applies: higher = more signal.
A short description of test [2]: binders from COS7 lysate, DM2A8 probe, primary screen, torsin A project, cell lysate, small-molecule microarray, fluorescence 635/667 (AID 1065). The following applies: higher = more signal, COS7 lysate expressing mutant human TOR1A.
Test [3] can be described thus: small molecules captured by biotinylated probe aFGF2 – biochemical, small-molecule microarray, fluorescence 635/667, stem cell growth factor project, primary screen (AID 1067).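 Note: measures binding of biotinylated aFGF2 protein to printed compounds on slides; z-score merges feature fluorescence and signal-to-noise across triplicate slides.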 As to conditions: higher = more signal.
Test [4] in a line: small molecules captured by biotinylated probe aFGF10 – biochemical, small-molecule microarray, fluorescence 635/667, stem cell growth factor project, primary screen (AID 1071).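 Note: score merges 667 nm spot intensity and signal to noise from triplicate slides.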 The following applies: higher = more signal.
Test [5] has as its target Neurogenic locus notch homolog protein 2 (Homo sapiens) (UniProt Q04721). Briefly: small molecules binding Notch2 protein – biochemical, small-molecule microarray, 635 nm fluorescence, stem cell growth factors, primary screen (AID 1073). As to conditions: higher = more signal.
Test [6] addresses Pro-neuregulin-1, membrane-bound isoform (Homo sapiens) (UniProt Q02297). As to the kind of experiment: small molecules binding neuregulin-1 protein – biochemical, small-molecule microarray, fluorescence 635/667, psychiatric disease protein project, primary screen (AID 1075).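 Note: score combines 667 nm spot fluorescence with signal to noise.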 As to conditions: NRG1 binding, 635 nm fluorescence, higher = more signal.
In test [7] the test system is Neuregulin-1 EGF-like domain. As to the kind of experiment: small molecules binding NRG1 EGF domain – biochemical, small-molecule microarray, 635 nm fluorescence, primary screen (AID 1081).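 Note: binding of the protein to compounds printed on small-molecule microarray slides.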 As to conditions: higher = more signal.
A short description of test [8]: FRG1 expression reporter modulators in myotubes – cell-based, C2C12 myotubes, firefly/Renilla luciferase, luminescence, FRG1 inhibition for FSHD, primary screen (AID 1084). The following applies: FRG1 promoter luciferase, higher = more signal, called active from +8 up or from −8 down.
Test [9] is described as follows: small molecules captured by biotinylated probe aFST – biochemical, small-molecule microarray, fluorescence 635/667, stem cell growth factor project, primary screen (AID 1086).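 Note: score merges 667 nm fluorescence with signal-to-noise of each printed compound spot.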 As to conditions: higher = more signal.
Test [10] can be described thus: binders of probe aHhip on microarray, primary screen, stem cell growth factor project, biochemical, small-molecule microarray, fluorescence 635/667 (AID 1087).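 Note: score merges spot fluorescence at 667nm with spot signal to noise ratio.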 The following applies: higher = more signal.

Neurogenic locus notch homolog protein 2 (Homo sapiens), sequence (Q04721 whole entry, looked up, canonical isoform): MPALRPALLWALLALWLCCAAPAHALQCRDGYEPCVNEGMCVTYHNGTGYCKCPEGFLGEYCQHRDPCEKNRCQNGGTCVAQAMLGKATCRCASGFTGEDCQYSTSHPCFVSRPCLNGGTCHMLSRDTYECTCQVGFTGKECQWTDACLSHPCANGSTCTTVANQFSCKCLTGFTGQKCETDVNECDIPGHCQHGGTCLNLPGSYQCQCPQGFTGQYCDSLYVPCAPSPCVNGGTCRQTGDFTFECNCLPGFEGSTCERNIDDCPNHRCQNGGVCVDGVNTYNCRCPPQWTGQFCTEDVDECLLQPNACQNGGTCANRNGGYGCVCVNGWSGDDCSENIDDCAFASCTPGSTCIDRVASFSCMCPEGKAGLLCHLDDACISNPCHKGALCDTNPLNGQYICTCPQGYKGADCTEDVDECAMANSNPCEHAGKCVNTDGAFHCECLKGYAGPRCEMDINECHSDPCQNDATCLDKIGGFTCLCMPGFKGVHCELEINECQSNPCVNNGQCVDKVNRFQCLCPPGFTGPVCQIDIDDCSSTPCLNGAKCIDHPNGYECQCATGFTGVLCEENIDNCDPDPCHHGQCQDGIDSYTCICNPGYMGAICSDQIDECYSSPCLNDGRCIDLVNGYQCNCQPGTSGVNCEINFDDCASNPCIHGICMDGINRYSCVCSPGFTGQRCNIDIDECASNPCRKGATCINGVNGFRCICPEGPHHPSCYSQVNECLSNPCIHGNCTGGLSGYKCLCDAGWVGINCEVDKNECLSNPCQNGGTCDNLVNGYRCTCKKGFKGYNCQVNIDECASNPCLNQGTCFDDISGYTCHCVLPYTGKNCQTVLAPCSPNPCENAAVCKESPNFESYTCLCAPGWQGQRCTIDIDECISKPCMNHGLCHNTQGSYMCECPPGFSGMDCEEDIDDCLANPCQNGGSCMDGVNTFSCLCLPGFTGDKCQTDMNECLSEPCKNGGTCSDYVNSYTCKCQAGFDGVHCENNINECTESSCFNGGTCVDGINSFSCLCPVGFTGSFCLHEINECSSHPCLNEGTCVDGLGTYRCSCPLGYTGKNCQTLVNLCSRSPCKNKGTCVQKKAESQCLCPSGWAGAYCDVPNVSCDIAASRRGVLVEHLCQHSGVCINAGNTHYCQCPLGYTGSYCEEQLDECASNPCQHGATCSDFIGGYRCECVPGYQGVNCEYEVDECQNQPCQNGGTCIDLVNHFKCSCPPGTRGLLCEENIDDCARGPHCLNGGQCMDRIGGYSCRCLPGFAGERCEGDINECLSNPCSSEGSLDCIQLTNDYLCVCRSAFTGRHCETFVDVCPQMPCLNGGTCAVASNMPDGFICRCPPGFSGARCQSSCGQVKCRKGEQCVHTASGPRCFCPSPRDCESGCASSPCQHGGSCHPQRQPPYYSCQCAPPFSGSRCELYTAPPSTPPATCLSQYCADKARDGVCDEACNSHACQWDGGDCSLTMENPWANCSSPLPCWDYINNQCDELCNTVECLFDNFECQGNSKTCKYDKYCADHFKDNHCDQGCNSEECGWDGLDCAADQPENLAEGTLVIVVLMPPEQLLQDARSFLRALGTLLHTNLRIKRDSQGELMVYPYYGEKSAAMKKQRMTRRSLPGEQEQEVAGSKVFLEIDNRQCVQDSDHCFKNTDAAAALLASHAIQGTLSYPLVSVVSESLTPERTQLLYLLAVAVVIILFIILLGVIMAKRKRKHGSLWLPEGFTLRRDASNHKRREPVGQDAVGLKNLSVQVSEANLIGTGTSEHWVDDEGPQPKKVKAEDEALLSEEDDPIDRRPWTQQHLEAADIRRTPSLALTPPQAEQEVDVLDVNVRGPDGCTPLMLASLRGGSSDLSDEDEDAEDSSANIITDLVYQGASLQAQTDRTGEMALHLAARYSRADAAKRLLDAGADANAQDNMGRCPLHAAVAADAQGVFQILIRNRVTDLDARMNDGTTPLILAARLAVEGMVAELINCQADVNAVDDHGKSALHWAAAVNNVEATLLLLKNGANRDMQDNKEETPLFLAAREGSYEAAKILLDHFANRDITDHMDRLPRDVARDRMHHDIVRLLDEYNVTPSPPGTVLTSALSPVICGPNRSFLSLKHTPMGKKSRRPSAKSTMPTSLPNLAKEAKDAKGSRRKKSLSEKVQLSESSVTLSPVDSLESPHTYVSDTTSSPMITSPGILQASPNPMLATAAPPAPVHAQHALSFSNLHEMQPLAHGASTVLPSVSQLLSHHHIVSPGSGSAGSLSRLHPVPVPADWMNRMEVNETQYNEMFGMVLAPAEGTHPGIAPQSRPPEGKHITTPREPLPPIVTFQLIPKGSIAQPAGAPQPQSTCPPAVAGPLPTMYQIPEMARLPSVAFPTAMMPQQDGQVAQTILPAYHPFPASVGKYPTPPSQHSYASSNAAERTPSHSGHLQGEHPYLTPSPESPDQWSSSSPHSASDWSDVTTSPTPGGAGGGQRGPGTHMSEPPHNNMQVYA
Pro-neuregulin-1, membrane-bound isoform (Homo sapiens), sequence (Q02297 whole entry, looked up, the tested form may be a part, canonical isoform): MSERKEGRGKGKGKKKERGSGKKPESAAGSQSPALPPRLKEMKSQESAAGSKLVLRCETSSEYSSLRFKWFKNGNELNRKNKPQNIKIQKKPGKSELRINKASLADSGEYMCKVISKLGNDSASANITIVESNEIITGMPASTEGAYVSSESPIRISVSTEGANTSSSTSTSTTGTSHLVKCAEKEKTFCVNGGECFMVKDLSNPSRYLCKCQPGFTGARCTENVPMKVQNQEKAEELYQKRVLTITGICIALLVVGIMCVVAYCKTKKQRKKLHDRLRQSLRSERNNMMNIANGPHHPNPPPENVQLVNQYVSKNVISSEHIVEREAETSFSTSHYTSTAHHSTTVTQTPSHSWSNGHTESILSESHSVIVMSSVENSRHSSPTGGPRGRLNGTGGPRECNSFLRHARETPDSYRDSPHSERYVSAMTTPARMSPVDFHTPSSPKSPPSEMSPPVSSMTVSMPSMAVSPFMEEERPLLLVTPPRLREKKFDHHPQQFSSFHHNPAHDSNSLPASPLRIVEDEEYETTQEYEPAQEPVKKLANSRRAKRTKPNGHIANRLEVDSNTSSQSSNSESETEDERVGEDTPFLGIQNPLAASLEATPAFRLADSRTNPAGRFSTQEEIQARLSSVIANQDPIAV

As for `CC(C)=CCCC(C)=CCON=C1C[C@@H](O)[C@@H](O)[C@@H]2[C@@H]3C(=O)N(C4CCCCC4)C(=O)[C@@H]3CC[C@@H]12`, the composite z-score in test [1] was 1.18; in test [2], 0.76; in test [3], -0.132; in test [4], 0.332; in [5] it was -0.0557; in [6], -0.148. Further, the composite z-score was 0.598 in [7], 0.0152 in test [9] and -0.374 in [10]. Further, in [8], the z-score was 0.735 (inactive).

Regarding `C#CCCCON=C1C[C@@H](O)[C@@H](O)[C@@H]2[C@@H]3C(=O)N(C(C)(C)C)C(=O)[C@@H]3CC[C@H]12`, the composite z-score in test [1] was 1.86; in test [2] it was 1.01; in test [3], -0.0245; in test [4] it was -0.104; in [5], 0.162; in [6] it was -0.431. Further, the composite z-score in [7] was -0.58; in test [9], 0.774; in test [10], -0.122. Moreover, the z-score in test [8] was -0.247 (inactive).

`O=C1[C@H]2[C@H]3[C@H](O)[C@H](O)CC(=NOC[C@@H](O)COCc4ccco4)[C@H]3CC[C@H]2C(=O)N1c1ccc(F)cc1F`: the composite z-score was -0.191 in test [1]; 0.862 in test [2]; -0.142 in test [3]; 0.0434 in test [4]; -0.853 in test [5]; -0.452 in [6]. Also, the composite z-score in test [7] is 1.23; in test [9], -0.999; in test [10], -0.0047. Further, in test [8], the z-score is -1.53 (inactive).

Regarding `O=C(NN=C1C[C@@H](O)[C@@H](O)[C@@H]2[C@@H]3C(=O)N(C4CCCCC4)C(=O)[C@@H]3CC[C@@H]12)OCc1ccccc1`, the composite z-score is -0.107 in [1]; 0.2 in test [2]; -0.0667 in test [3]; 0.0505 in test [4]; -0.103 in test [5]; -0.32 in test [6]. Moreover, the composite z-score is -0.235 in test [7], 0.818 in [9] and -0.16 in test [10]. Further, the z-score in test [8] is 0.448 (inactive).

With `COC(=O)CC=C[C@@H](C)[C@@H](C=NOCC[C@@H]1C=C[C@H](OC(C)=O)[C@@H](COC(C)=O)O1)OC`, the composite z-score in test [1] is -0.413; in test [2] it was 0.174; in [3] it was 0.0144; in [4], 0.502; in [5] it was 0.193; in test [6], -0.0568. The composite z-score worked out at 0.813 in test [7], 0.0492 in test [9] and 0.0053 in test [10]. For the same compound, in test [8], the z-score was 0.799 (inactive).

`Cc1cc2c(c(=O)o1)[C@@H](O)[C@H]1O[C@H]1C2=O`: the composite z-score in test [1] was -0.494; in [2] it was 0.23; in test [3], -0.0103; in [4], 0.336; in test [5] it was 0.378; in [6], -0.167. The composite z-score amounted to 0.239 in test [7], 0.163 in [9] and 0.151 in [10]. In addition, the z-score in test [8] was 0.446 (inactive).

Regarding `CC(C)=CCCC(C)=CCON=C1C[C@@H](O)[C@@H](O)[C@@H]2[C@@H]3C(=O)N(C(C)(C)C)C(=O)[C@@H]3CC[C@H]12`, the composite z-score in [1] is -0.28; in test [2], -0.0211; in test [3] it was 0.0122; in [4], 0.406; in test [5], 0.591; in [6], 0.0095. The composite z-score was 0.744 in test [7], -0.0538 in test [9] and -0.0994 in [10]. Also, the z-score in test [8] is 0.132 (inactive).

On to `C[n+]1ccc(-c2ccc(CO)cc2)cc1`, for which the composite z-score is 0.772 in test [1]; -0.688 in [2]; -0.131 in [3]; -0.116 in test [4]; 1.08 in test [5]; 0.0728 in test [6]. The results for the composite z-score in [7], in [9] and in test [10] were 0.0658, -0.0846 and 0.0053, respectively. Besides, in test [8], the z-score is 0.65 (inactive).

With `COC(=O)CC=C[C@@H](C)[C@@H](C=NOC[C@H]1O[C@H](c2ccccc2)C=C[C@@H]1Oc1ccc(OC)cc1)NS(=O)(=O)c1ccc(C)cc1`, the composite z-score in test [1] was 0.577; in test [2], -0.564; in [3], -0.127; in test [4], -1.06; in [5], -0.766; in test [6], -0.754. Besides, the composite z-score in test [7] is -1.29; in test [9] it was -0.0763; in [10] it was -0.0645. Moreover, the z-score in test [8] is -0.461 (inactive).

Regarding `COC(=O)CC=C[C@@H](C)[C@@H](C=NO[C@H](C)c1cn([C@H](CO)Cc2ccccc2)nn1)NS(=O)(=O)c1ccc(C)cc1`, the composite z-score in test [1] is -0.468; in [2] it was 2.12; in test [3] it was -0.165; in [4] it was -0.147; in test [5], -0.303; in test [6], -0.211. In addition, the composite z-score in [7] is 0.0224; in test [9], 0.227; in test [10], -0.251. Further, the z-score in test [8] was -0.25 (inactive).

Consider `COc1cc(O)c(C(=O)C=Cc2ccc3c(c2)OCO3)c(OC)c1`, for which the composite z-score in test [1] is -0.132; in test [2] it was 0.0414; in [3], 0.0198; in test [4], 0.2; in test [5] it was -0.877; in test [6], -0.288. Also, the composite z-score in test [7] is -0.927; in [9], -0.155; in test [10] it was 0.0238. In addition, in test [8], the z-score is -0.984 (inactive).

In the case of `COC(=O)[C@H](C)NC(=O)CCC1CC(OC(=O)NCc2ccc3c(c2)OCO3)CC2(CCCC(COC(=O)NCCc3ccccc3OC)O2)O1` (stereo not given in full), the composite z-score in [1] is -0.587; in test [2] it was 0.172; in [3], -0.171; in [4], 0.16; in [5], 0.138; in [6], 0.597. In addition, the composite z-score is 0.751 in test [7], -0.17 in test [9] and 0.0274 in test [10]. For the same compound, the z-score in [8] is 1.06 (inactive).

In the case of `COC(=O)CC=C[C@@H](C)[C@@H](C=NO[C@@H](C)c1cc(-c2c(C)cc(C)cc2C)no1)NS(=O)(=O)c1ccc(C)cc1`, the composite z-score in test [1] was 1.38; in [2], -0.498; in test [3] it was -0.144; in [4], -1.29; in [5] it was -1.06; in [6] it was -0.647. In addition, the composite z-score is -0.631 in [7], -0.176 in [9] and -0.236 in [10]. The z-score in [8] is 0.295 (inactive).
